From the supplement of paper PMC9801561 come the findings set out here.

SMILES strings stand for the structures. ± gives the standard deviation of the averaged measurements.

In assay [1] the test system is Escherichia coli Nissle 1917. Description: area under OmniLog respiration curve over 48 h (OmniLog units x h); higher = more growth / nutrient utilisation; extreme values may be limits of the assay. The settings on record: incubation: 48 h, 37 °C.
For assay [2], the system named is Escherichia coli Nissle 1917. Kind of assay: DuctApe activity index of respiration/growth curve (0 no growth to 9 maximum) (index 0-9); higher = more growth / nutrient utilisation, active = 3 or more; extreme values may be limits of the assay. The conditions noted are these: incubation: 48 h, 37 °C.
Where [3] appears, read: nutrient role: C-Source, carbohydrate.
Setting [4] is: nutrient role: sole sulfur source (pyruvate carbon).
Where [5] appears, read: nutrient role: sole nitrogen source (pyruvate carbon).
Where [6] appears, read: nutrient role: sole phosphorus source (pyruvate carbon).
[7] abbreviates: nutrient role: C-Source, carboxylic acid.
Setting [8] is: nutrient role: N-Source, inorganic.
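For DuctApe activity index of respiration/growth curve (0 no growth to 9 maximum) in this document: biolog PM4 phosphorus and sulfur plates, tetrazolium violet dye reduction read in the OmniLog every 15 min, kinetic curves scored by DuctApe, each plate run in triplicate.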

For `OC[C@H]1O[C@H](O[C@H]2[C@H](O)[C@@H](O)[C@@H](O[C@H]3[C@H](O)[C@@H](O)C(O)O[C@@H]3CO)O[C@@H]2CO)[C@H](O)[C@@H](O)[C@@H]1O` (mixture of isomers) [Maltotriose], the “area under OmniLog respiration curve” value in assay [1] (setting [3]) was 8540 ± 380. In addition, the DuctApe activity index in assay [2] (setting [3]) was 8 (active).
On to `O=S(=O)(O)CCO` [2-Hydroxyethane Sulfonic acid], for which the “area under OmniLog respiration curve” value in assay [1] (setting [4]) came out at 7790 ± 450. The DuctApe activity index in assay [2] (setting [4]) is 8 (active).
On to `CCC(N)C(=O)O` (racemic) [DL-a-Amino-N-Butyric acid], for which the “area under OmniLog respiration curve” value in assay [1] (setting [5]) turned out to be 6040 ± 1200. The DuctApe activity index in assay [2] (setting [5]) was 7 (active).
For `OC[C@H]1O[C@@H](O[C@H]2[C@H](O)[C@@H](O)[C@@H](O)O[C@@H]2CO)[C@H](O)[C@@H](O)[C@H]1O` [a-D-Lactose], in assay [1] (setting [3]), the “area under OmniLog respiration curve” value turned out to be 7580 ± 630. In addition, the DuctApe activity index in assay [2] (setting [3]) is 7.67 (active).
As for `O=P(O)(O)CP(=O)(O)O` [Methylene Diphosphonic acid], the “area under OmniLog respiration curve” value in assay [1] (setting [6]) is 618 ± 470. For the same compound, in assay [2] (setting [6]), the DuctApe activity index was 0.667 (inactive).
As for `C[C@H](N)C(=O)N[C@@H](CCC(=O)O)C(=O)O`, the “area under OmniLog respiration curve” value in assay [1] (setting [5]) stood at 8550 ± 1300. Moreover, the DuctApe activity index in assay [2] (setting [5]) is 8.33 (active).
Turning to `OC[C@H]1O[C@H](O[C@H]2O[C@H](CO)[C@@H](O)[C@H](O)[C@H]2O)[C@H](O)[C@@H](O)[C@@H]1O` [D-Trehalose], the “area under OmniLog respiration curve” value in assay [1] (setting [3]) came out at 8920 ± 460. Moreover, the DuctApe activity index in assay [2] (setting [3]) is 8.67 (active).
For `OCC1OC(OC2C(CO)OC(O)C(O)C2O)C(O)C(O)C1O` [D-Cellobiose], in that order: 963 ± 760 and 1.33 (inactive).
Consider `O=P(O)(O)O[C@H]1O[C@H](CO)[C@@H](O)[C@H](O)[C@@H]1O` [D-Mannose-1-Phosphate], for which the “area under OmniLog respiration curve” value in assay [1] (setting [6]) was found to be 9100 ± 340. Besides, in assay [2] (setting [6]), the DuctApe activity index is 9 (active).
Turning to `O=C(O)CCCCCCCCC(=O)O` [Sebacic acid], in assay [1] (setting [7]), the “area under OmniLog respiration curve” value is 4.72. The DuctApe activity index in assay [2] (setting [7]) is 0 (inactive).
For `COC(=O)C(C)=O` [Methylpyruvate], the “area under OmniLog respiration curve” value in assay [1] (nutrient role: C-Source, ester) turned out to be 8530 ± 550. Besides, the DuctApe activity index in assay [2] (nutrient role: C-Source, ester) is 8.33 (active).
Turning to `O=C(O)CC(=O)O` [Malonic acid], in assay [1] (setting [7]), the “area under OmniLog respiration curve” value was 4.72. For the same compound, the DuctApe activity index in assay [2] (setting [7]) is 0 (inactive).
As for `O=C(O)CP(=O)(O)O` [Phosphono Acetic acid], in assay [1] (setting [6]), the “area under OmniLog respiration curve” value was determined as 143 ± 120. For the same compound, the DuctApe activity index in assay [2] (setting [6]) is 1.33 (inactive).
For the compound `O=S(=O)(O)O` [Sulfate], in assay [1] (setting [4]), the “area under OmniLog respiration curve” value turned out to be 6810 ± 400. Further, in assay [2] (setting [4]), the DuctApe activity index is 7.33 (active).
In the case of `O=C[C@H](O)[C@@H](O)[C@H](O)[C@H](O)CO[C@@H]1O[C@H](CO)[C@@H](O)[C@H](O)[C@H]1O` [Gentiobiose], in assay [1] (setting [3]), the “area under OmniLog respiration curve” value was found to be 475 ± 820. For the same compound, the DuctApe activity index in assay [2] (setting [3]) is 1 (inactive).
`OCC1(O)OC[C@H](O)[C@@H](O)[C@@H]1O` (stereo partly drawn) [L-Sorbose]: the “area under OmniLog respiration curve” value in assay [1] (setting [3]) amounted to 6370 ± 540. The DuctApe activity index in assay [2] (setting [3]) was 7 (active).
With `CC[C@H](O)C(=O)O` [a-Hydroxybutyric acid], the “area under OmniLog respiration curve” value in assay [1] (setting [7]) was 2930 ± 240. The DuctApe activity index in assay [2] (setting [7]) is 4 (active).
As to `CC(=O)N[C@H]1[C@H]([C@H](O)[C@H](O)CO)OC(O)(C(=O)O)C[C@@H]1O` (stereo not given in full) [N-Acetyl-Neuraminic acid], the “area under OmniLog respiration curve” value in assay [1] (setting [7]) amounted to 6140 ± 840. Further, the DuctApe activity index in assay [2] (setting [7]) is 7 (active).
Take `N[C@@H](CSC[C@H](N)C(=O)O)C(=O)O` [Lanthionine]: the “area under OmniLog respiration curve” value in assay [1] (setting [4]) came out at 7490 ± 330. Further, the DuctApe activity index in assay [2] (setting [4]) was 8 (active).
Take `O[C@@H]1[C@H](O)[C@H](O)CO[C@H]1O` [D-Ribose]: the “area under OmniLog respiration curve” value in assay [1] (setting [3]) turned out to be 9520 ± 880. Further, the DuctApe activity index in assay [2] (setting [3]) is 8.67 (active).
The corresponding values for `OC1OC[C@@H](O)[C@@H](O)[C@@H]1O` (stereo partly drawn) [D-Arabinose] are 2440 ± 230 and 4 (active).
In the case of `N[C@H](CCC(=O)O)C(=O)O` [D-Glutamic acid], the “area under OmniLog respiration curve” value in assay [1] (setting [5]) stood at 57.1 ± 89. Moreover, in assay [2] (setting [5]), the DuctApe activity index was 0.667 (inactive).
Turning to `CSCC[C@H](N)C(=O)N[C@@H](C)C(=O)O`, the “area under OmniLog respiration curve” value in assay [1] (setting [5]) is 6410 ± 1200. Besides, the DuctApe activity index in assay [2] (setting [5]) was 7 (active).
Take `CC(=O)N[C@@H](CO)[C@@H](O)[C@H](O)[C@H](O)CO` [N-Acetyl-D-Glucosaminitol]: the “area under OmniLog respiration curve” value in assay [1] (setting [3]) came out at 4.72. For the same compound, the DuctApe activity index in assay [2] (setting [3]) is 0 (inactive).
On to `N[C@@H](Cc1ccc(O)cc1)C(=O)O` [L-Tyrosine], for which the “area under OmniLog respiration curve” value in assay [1] (setting [5]) was determined as 1110 ± 450. The DuctApe activity index in assay [2] (setting [5]) is 2.33 (inactive).
For the compound `CCC(=O)C(=O)O` [a-Ketobutyric acid], the “area under OmniLog respiration curve” value in assay [1] (setting [7]) is 800 ± 760. For the same compound, in assay [2] (setting [7]), the DuctApe activity index was 1.67 (inactive).
For `O=C1O[C@@H]([C@H](O)CO)[C@H](O)[C@H]1O` [D-Galactonic acid-g-Lactone], in that order: 8410 ± 840 and 8.33 (active).
`O=C(O)C(CO)OP(=O)(O)O` [D-2-Phospho-Glyceric acid]: the “area under OmniLog respiration curve” value in assay [1] (setting [6]) was determined as 9640 ± 700. In addition, the DuctApe activity index in assay [2] (setting [6]) is 9 (active).
As for `C[C@H](N)C(=O)N[C@@H](CC(=O)O)C(=O)O`, the “area under OmniLog respiration curve” value in assay [1] (setting [5]) turned out to be 9150 ± 1000. In addition, the DuctApe activity index in assay [2] (setting [5]) was 8.67 (active).
As for `OCc1ccccc1O[C@@H]1O[C@H](CO)[C@@H](O)[C@H](O)[C@H]1O` [Salicin], in assay [1] (setting [3]), the “area under OmniLog respiration curve” value came out at 4.72. Moreover, in assay [2] (setting [3]), the DuctApe activity index was 0 (inactive).
For `N` [Ammonia], the “area under OmniLog respiration curve” value in assay [1] (setting [8]) was determined as 8190 ± 1000. In assay [2] (setting [8]), the DuctApe activity index is 8.33 (active).
For `O=C(CO)[C@@H](O)[C@H](O)[C@H](O)CO[C@H]1O[C@H](CO)[C@@H](O)[C@H](O)[C@H]1O` [Palatinose], the “area under OmniLog respiration curve” value in assay [1] (setting [3]) stood at 174 ± 160. For the same compound, in assay [2] (setting [3]), the DuctApe activity index was 0 (inactive).
For `O=C(O)[C@H](O)[C@@H](O)[C@H](O)[C@H](O)COP(=O)(O)O` [6-Phospho-Gluconic acid], the “area under OmniLog respiration curve” value in assay [1] (setting [6]) was found to be 9360 ± 510. In addition, the DuctApe activity index in assay [2] (setting [6]) was 9 (active).
As to `NCCO` [Ethanolamine], the “area under OmniLog respiration curve” value in assay [1] (setting [5]) stood at 27.4 ± 39. Moreover, in assay [2] (setting [5]), the DuctApe activity index was 0 (inactive).
On to `O=C(O)[C@@H](O)[C@H](O)[C@H](O)[C@@H](O)C(=O)O` [Mucic acid], for which, in assay [1] (setting [7]), the “area under OmniLog respiration curve” value worked out at 8240 ± 630. Also, the DuctApe activity index in assay [2] (setting [7]) was 8.33 (active).
As to `OC[C@H]1O[C@H](OC[C@H]2O[C@H](OC[C@H]3O[C@H](O[C@]4(CO)O[C@H](CO)[C@@H](O)[C@@H]4O)[C@H](O)[C@@H](O)[C@@H]3O)[C@H](O)[C@@H](O)[C@H]2O)[C@H](O)[C@@H](O)[C@H]1O` [Stachyose], the “area under OmniLog respiration curve” value in assay [1] (setting [3]) stood at 433 ± 380. In addition, in assay [2] (setting [3]), the DuctApe activity index was 1.33 (inactive).
Consider `Nc1[nH]cnc2ncnc1-2` [Adenine], for which the “area under OmniLog respiration curve” value in assay [1] (setting [5]) was 5810 ± 860. The DuctApe activity index in assay [2] (setting [5]) was 6.67 (active).
For `CCCCS(=O)(=O)O` [Butane Sulfonic acid], the “area under OmniLog respiration curve” value in assay [1] (setting [4]) was determined as 7820 ± 190. Besides, the DuctApe activity index in assay [2] (setting [4]) is 8 (active).
As for `OC[C@@H](O)C(O)[C@H](O)CO` [D-Arabitol], the “area under OmniLog respiration curve” value in assay [1] (setting [3]) was found to be 4.72. Also, the DuctApe activity index in assay [2] (setting [3]) is 0 (inactive).
Take `O=S1(=O)CCCC1` [Tetramethylene Sulfone]: the “area under OmniLog respiration curve” value in assay [1] (setting [4]) came to 615 ± 500. In assay [2] (setting [4]), the DuctApe activity index is 0 (inactive).
Consider `O=CO` [Formic acid], for which, in assay [1] (setting [7]), the “area under OmniLog respiration curve” value was found to be 112 ± 190. Besides, in assay [2] (setting [7]), the DuctApe activity index was 0.333 (inactive).
`NC(N)=O`: in assay [1] (setting [5]), the “area under OmniLog respiration curve” value came to 4.72. Also, the DuctApe activity index in assay [2] (setting [5]) was 0 (inactive).
Regarding `O[C@@H]1[C@@H](O)[C@@H](O)CO[C@H]1O` [L-Arabinose], the “area under OmniLog respiration curve” value in assay [1] (setting [3]) was 8240 ± 430. Besides, the DuctApe activity index in assay [2] (setting [3]) was 8 (active).
Regarding `CSC[C@H](N)C(=O)O` [S-Methyl-L-Cysteine], the “area under OmniLog respiration curve” value in assay [1] (setting [4]) was determined as 17.8 ± 23. The DuctApe activity index in assay [2] (setting [4]) is 0.333 (inactive).
`NCCCC[C@@H](N)C(=O)O` [D-Lysine]: the “area under OmniLog respiration curve” value in assay [1] (setting [5]) came out at 23.1 ± 23. Besides, the DuctApe activity index in assay [2] (setting [5]) is 0.667 (inactive).
